PINK1 expr mod – changes PINK1 expression; PINK1 immunofluorescence, high-content cytometry, 24 h; Potency, µM (highest dose often 76.6 µM), for inactives: top-dose activation (PINK1 increase), most hits filed as activators; 0.2% of 410,000 active; AID 624263; active means well fitted activation curve with a large enough effect; inconclusive means small, poorly fitted or top-dose-only effect; cell line not stated here; further: potency means the concentration at half of the fitted maximal effect; % of control where 0% means no effect; nearly all actives have a fitted effect of over 65% in size
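A stable cell line was treated with compounds at 5 concentrations for 24 hours, with CCCP as control. PINK1 levels and mitochondrial localization were measured by immunofluorescence with mitochondrial, cell and nuclear markers after fixation, read by laser-scanning cytometry.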
ATXN viability – reduces viability in counter-screen for ATXN expression inhibitors | Potency, µM (highest dose often 56.7 µM), usual class: cytotoxic | AID 651635 | 0.49% of 400,000 active | S2 cells (HEK-293 line with an ATXN2-luciferase reporter) viability, CellTiter-Fluor protease fluorescence, 24 h; further: potency means the concentration at half of the fitted maximal effect; nearly all actives have a fitted effect of over 40% in size
SW480 rereplic – inducers of DNA re-replication in SW480 colon cancer cells. SW480 DNA re-replication, Hoechst DNA content imaging, 48 h. Potency, µM (titrated, usually from 46.1 µM), without a hit: at the highest dose re-replication activation, actives largely listed as activators. 1.8% of 340,000 active. AID 624297; further: potency means the concentration at half of the fitted maximal effect; % of control where 0% means no effect; nearly all actives have a fitted effect of over 55% in size
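First, 250 cells per well were seeded. Next, compound or vehicle (23 nL) was pinned in, plates sat 48 hr at 37 C. Finally Hoechst was added for 40 min before fluorescence scanning.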
MCF10A rereplic – induces DNA re-replication in MCF 10a normal breast cells | MCF 10A DNA re-replication, Hoechst nuclear intensity, 48 h | Potency, µM (top dose mostly 46.1 µM), without a hit: top-dose activity, positive = re-replication, most hits filed as activators | 2.9% of 350,000 active; further: potency means the concentration at half of the fitted maximal effect; % of control where 0% means no effect; nearly all actives have a fitted effect of over 50% in size
ATXN2 expr inh – inhibitors of ATXN2 expression | 0.72% of 360,000 active | Potency, µM (doses to about 57 µM), for the others: at the highest dose activity change, negative = inhibition, most hits filed as inhibitors | HEK-293 ATXN2-luciferase reporter, luminescence, 24 h; further: potency means the concentration at half of the fitted maximal effect; on the % scale 0 is the no-effect control and ±100 the full control effect; nearly all actives have a fitted effect of over 55% in size
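qHTS (up to 57 uM final) was run with 24 h compound exposure of reporter cells at 37 °C. Each well was multiplexed: SteadyGlo luminescence measured ATXN2-luciferase expression after a fluorogenic Gly-Phe-AFC viability readout (25 uM final).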
IL-1B inflam inh – inflammasome signaling inhibition, IL-1 beta readout; 4.7% of 360,000 active; activity change, % at 57.5 µM; THP-1 LPS/ATP IL-1B secretion, AlphaLISA, 16 h; active compounds read low; in the data active means activity change below about -50%; inconclusive means mostly about -30% to -49%; further: on the % scale 0 is the no-effect control and ±100 the full control effect
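THP-1 cells pretreated 1 hr with compounds (up to 57.5 uM final), then stimulated with LPS (250 ng/mL final) plus ATP (1.25 mM final); secreted IL-1B measured by AlphaLISA after 16 hr, decreased signal indicating inhibition.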
An asterisk follows results filed as active; [ ] = dose if it differs, or a comment. Most compounds without a hit are left out; they make up all but 7.1% or so of the library. Unless noted, the call rests on the fitted dose curve; in most records, active means well fitted curve in the direction sought with a large enough effect; inconclusive means small, poorly fitted or top-dose-only effect, or another doubt; inactive means no such curve, though single readings can be large; an effect the other way counts as inactive or inconclusive.

Results for c1ccc(COc2ccc(OCCCNC3CCCC3)cc2)cc1 ?
PINK1 expr mod: 26%; ATXN viability: inactive; SW480 rereplic: 26%; MCF10A rereplic: inconclusive; ATXN2 expr inh: 2%; IL-1B inflam inh: -96*

Results for CCc1nc2ccc(C(=O)Nc3cc(-c4ccccc4)ccc3OC)cn2c1N(C)C(=O)c1cccc(OC)c1 ?
PINK1 expr mod: 2%; ATXN viability: inactive; ATXN2 expr inh: -11%; IL-1B inflam inh: -76*

Results for CCN=c1scc(-c2ccc3c(c2)NC(=O)CO3)n1N=C1CCCC1 ?
PINK1 expr mod: 2%; ATXN viability: inactive; SW480 rereplic: 2%; MCF10A rereplic: inconclusive; ATXN2 expr inh: -23%; IL-1B inflam inh: -5

How did CCCN1CCc2c(sc(NC(=O)c3ccc(S(=O)(=O)N(C)c4ccccc4)cc3)c2C(=O)NC)C1 do in these assays?
PINK1 expr mod: 4%; ATXN viability: inactive; SW480 rereplic: inconclusive; MCF10A rereplic: inconclusive; ATXN2 expr inh: -12%; IL-1B inflam inh: -60*

Results for CC(C)(C)c1ccc(C(=O)N2CCC(=O)N(C(CO)Cc3ccccc3)CC2)cc1 (centres undefined) ?
PINK1 expr mod: 0%; ATXN viability: inactive; SW480 rereplic: -30%; MCF10A rereplic: inconclusive; ATXN2 expr inh: -2%; IL-1B inflam inh: 23

How did COc1ccc(N2CCN(C(=O)c3cc(=O)c4cc(C)cc(C)c4o3)CC2)cc1 do in these assays?
PINK1 expr mod: 8%; ATXN viability: inactive; SW480 rereplic: -4%; MCF10A rereplic: 13%; ATXN2 expr inh: -16%; IL-1B inflam inh: -77*

How did O=C(O)c1cc(-c2ccc3c(c2)OCO3)nc2ccc(Cl)cc12 do in these assays?
PINK1 expr mod: 2%; ATXN viability: inactive; SW480 rereplic: inconclusive; MCF10A rereplic: inconclusive; ATXN2 expr inh: 11%; IL-1B inflam inh: inactive

Results for CCOC(=O)c1c(C)nc2sc(C(=O)Nc3ccc(OC)cc3)c(N)c2c1-c1ccc(OC)cc1 ?
PINK1 expr mod: 9%; ATXN viability: inactive; SW480 rereplic: inconclusive; MCF10A rereplic: 3.5µM*; ATXN2 expr inh: -5%; IL-1B inflam inh: -15

Results for COc1ccccc1C(=O)Nc1ccc(C(=O)OCc2cc(=O)n3c4c(sc3n2)CCCC4)cc1 ?
PINK1 expr mod: 0%

Results for Clc1ccccc1-c1nnc2sc(-c3ccncc3)nn12 ?
PINK1 expr mod: 2%; ATXN viability: inactive; SW480 rereplic: -3%; MCF10A rereplic: 0%; ATXN2 expr inh: 3%; IL-1B inflam inh: -30

Results for O=C1NCCN1CCNc1nc(NCc2ccccc2)nc2ccsc12 ?
PINK1 expr mod: 9%; ATXN viability: inconclusive; ATXN2 expr inh: -3%; IL-1B inflam inh: 6

Results for O=C(Nc1ccccc1)c1ccc2nc(-c3ccco3)c(-c3ccco3)nc2c1 ?
PINK1 expr mod: -5%[38.3 µM]; ATXN viability: inactive; SW480 rereplic: 18µM*; MCF10A rereplic: 12µM*; ATXN2 expr inh: 4%; IL-1B inflam inh: inconclusive

What do the screens show for `O=C[C@H](O)[C@@H](O)[C@H](O[C@H]1O[C@H](CO)[C@@H](O[C@H]2O[C@H](CO)[C@@H](O)[C@H](O)[C@H]2O)[C@H](O)[C@H]1O)[C@H](O)CO`?
ATXN viability: inactive

How did O=C(Cn1ncc2c(Cl)cccc21)NCc1cccc(Br)c1 do in these assays?
PINK1 expr mod: 14%; ATXN viability: inactive; ATXN2 expr inh: 4%

What do the screens show for `CCOC(=O)c1ccc2ncc(C(=O)OCC)c(Nc3ccc(N4CCOCC4)cc3)c2c1`?
PINK1 expr mod: -2%; ATXN viability: inconclusive; SW480 rereplic: inconclusive; MCF10A rereplic: 13%; ATXN2 expr inh: 22µM*; IL-1B inflam inh: -7

What do the screens show for `CCSc1ncc(Cl)c(C(=O)N(Cc2ccccc2Cl)C2CCS(=O)(=O)C2)n1` (centres undefined)?
PINK1 expr mod: 3%; ATXN viability: inactive; ATXN2 expr inh: -9%

Results for CCN(CC)S(=O)(=O)c1ccc(N2CCOCC2)c(NC(=O)CCC2CCCCC2)c1 ?
PINK1 expr mod: 2%; ATXN viability: inactive; SW480 rereplic: 0%; MCF10A rereplic: 7%; ATXN2 expr inh: -4%; IL-1B inflam inh: -13

Results for CCN(CC)CCCNC(=O)c1ccc2c(c1)N(Cc1c(F)cccc1Cl)C(=O)c1ccccc1S2 ?
PINK1 expr mod: 0%; ATXN viability: inactive; ATXN2 expr inh: 20µM*

How did O=C(CN1C(=O)c2ccccc2S1(=O)=O)Nc1ccccc1 do in these assays?
PINK1 expr mod: 0%[38.3 µM]; ATXN viability: inactive; SW480 rereplic: 0%; MCF10A rereplic: 6.5µM*; ATXN2 expr inh: -17%; IL-1B inflam inh: 3

How did CC(C)(C)OC(=O)N1CCC(c2c(C(=O)NCc3ccco3)cnn2-c2ccc(F)cc2)CC1 do in these assays?
PINK1 expr mod: 0%; ATXN viability: inactive; ATXN2 expr inh: -6%

What do the screens show for `COc1cccc2sc3cc(C#CC4(O)CCCCC4)ccc3c(=O)c12`?
PINK1 expr mod: -1%; ATXN viability: inconclusive; SW480 rereplic: -3%; MCF10A rereplic: inconclusive; ATXN2 expr inh: inconclusive; IL-1B inflam inh: inconclusive

How did CN1CCc2c1nc1ccccc1c2N (tested in a mixture with another compound) do in these assays?
PINK1 expr mod: 2%; ATXN viability: inconclusive; SW480 rereplic: -4%; MCF10A rereplic: 6%; ATXN2 expr inh: -15%; IL-1B inflam inh: -24

Results for C=CCn1c(NS(=O)(=O)c2ccccc2)c(S(=O)(=O)c2ccc(C)cc2)c2nc3ccccc3nc21 ?
PINK1 expr mod: inconclusive; ATXN viability: inconclusive; SW480 rereplic: inconclusive; MCF10A rereplic: 15µM*; ATXN2 expr inh: -14%; IL-1B inflam inh: -84*

Results for Cc1ccc(/C=C/C(=O)NCCc2c[nH]c3ccccc23)o1 ?
PINK1 expr mod: 0%; ATXN viability: inactive; SW480 rereplic: -1%; MCF10A rereplic: 2%; ATXN2 expr inh: -3%; IL-1B inflam inh: -15

How did Cc1ccc(C2CCN(C(=O)Nc3ccc(F)cc3)C2)cc1 (centres undefined) do in these assays?
PINK1 expr mod: 1%; ATXN viability: inactive; SW480 rereplic: 0%; MCF10A rereplic: 1%; ATXN2 expr inh: 17%; IL-1B inflam inh: -68*

Results for COCC(=O)Nc1cc(C(=O)N2CCN(c3ccccc3)CC2C)c2c(c1)nc(-c1ccncc1)n2C (centres undefined) ?
PINK1 expr mod: 1%; ATXN viability: inactive

What do the screens show for `COc1ccc(Br)cc1CNC(=O)c1cnc2sc(N3CCCCCC3)nn2c1=O`?
PINK1 expr mod: 1%

Results for N#CC(C#N)=C1C=C2C=C(N3CCCCCC3)CCC2CC1 (centres undefined) ?
PINK1 expr mod: 11µM*; ATXN viability: inactive; SW480 rereplic: -53%; MCF10A rereplic: -4%; IL-1B inflam inh: -9
